# Sampled rows, rich in hits. Any-hit rate of the full collection: about 3%.
# CTSL1 counter: blocks F. hepatica cathepsin L1 in PFM18AAP counter-screen. 0.49% of 300,000 active. inhibition, % at 5.96 µM. recombinant F. hepatica cathepsin L1, Z-Leu-Arg-MCA fluorescence. AID 1906;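 active = inhibition above the mean of all tested compounds plus 3 SD, set per screening campaign, cut at about 17% in these data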;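 also: 0% = plate median of test compound wells and 100% = 1 µM Z-Phe-Ala-diazomethylketone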
# PAFAH1B3 inh: inhibitors of human PAFAH1B3. Q15102. recombinant PAFAH1B3, FP-rhodamine probe, fluorescence polarization. inhibition, % at 3.39 µM. 0.28% of 340,000 active. AID 492972;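 active = inhibition above the screen-wide average of all tested compounds plus 3 SD, cut at about 25% in these data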;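 also: 0% = enzyme with DMSO only and 100% = wells lacking PAFAH1B3 protein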
# PAFAH2 inh: inhibitors of human PAFAH2; Q99487; recombinant PAFAH2, FP-rhodamine activity probe, fluorescence polarization; inhibition, % at 3.39 µM; 0.99% of 340,000 active; AID 492956;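 active = inhibition above the mean over all tested compounds plus 3 SD, cut at about 30% in these data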;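 also: inhibitors block probe labeling of enzyme so polarization drops; 0% = enzyme with DMSO and 100% = wells lacking PAFAH2 protein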
# PP5 primary: inhibitors of human protein phosphatase 5 (PP5); P53041; purified PP5c, OMFP substrate fluorescence; inhibition, % at 6.7 µM; 0.18% of 320,000 active; AID 1987;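 active = inhibition above the campaign's mean inhibition across all tested compounds plus 3 SD, cut at about 9.5% in these data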;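 also: 0% = DMSO only and 100% = 100 µM cantharidin control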
# PAFAH1B2 inh: inhibitors of human PAFAH1B2. P68402. recombinant PAFAH1B2, FP-rhodamine activity probe, fluorescence polarization. 1.2% of 340,000 active. inhibition, % at 3.39 µM;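 active = inhibition above the mean of all tested compounds plus 3 SD, cut at about 24% in these data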;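 also: 0% = enzyme with DMSO and 100% = wells lacking PAFAH1B2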
# pPAFAH FP inh: inhibitors of human plasma PAF acetylhydrolase (pPAFAH). AID 463082. Q13093. inhibition, % at 3.39 µM. recombinant pPAFAH, FP-rhodamine probe fluorescence polarization. 1.5% of 330,000 active;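 active = inhibition above the mean inhibition across the screen plus 3 SD, cut at about 25% in these data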;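 also: inhibitors block binding of the rhodamine activity-based probe so polarization drops; 0% = enzyme with DMSO and 100% = wells lacking pPAFAH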
# Target sequence (Q13093 whole entry, looked up): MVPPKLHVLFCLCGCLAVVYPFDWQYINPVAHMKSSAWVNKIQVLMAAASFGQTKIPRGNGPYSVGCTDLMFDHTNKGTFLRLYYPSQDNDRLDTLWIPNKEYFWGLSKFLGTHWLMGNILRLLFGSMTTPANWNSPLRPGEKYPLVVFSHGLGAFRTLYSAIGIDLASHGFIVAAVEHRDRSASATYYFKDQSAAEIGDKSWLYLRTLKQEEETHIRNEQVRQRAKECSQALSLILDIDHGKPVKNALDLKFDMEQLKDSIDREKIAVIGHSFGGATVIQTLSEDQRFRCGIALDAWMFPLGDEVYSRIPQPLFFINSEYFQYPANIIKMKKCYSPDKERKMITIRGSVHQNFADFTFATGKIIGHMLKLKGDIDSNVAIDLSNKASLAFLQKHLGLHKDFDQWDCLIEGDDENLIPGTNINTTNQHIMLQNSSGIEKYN
# PAFAH1B3 conf FP: confirmation of human PAFAH1B3 inhibitors; shares compounds with PAFAH1B3 inh; recombinant PAFAH1B3, FP-Rh activity-based probe, fluorescence polarization; inhibition, % at 3.39 µM; 30% of 390 active; AID 493032;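 active = average inhibition over triplicate runs above the hit cutoff set in the earlier primary screen, cut at about 25% in these data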;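 also: 0% = enzyme with DMSO and 100% = wells lacking PAFAH1B3 protein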
# * hit, by the source's call; . = not tested or not shown.
SMILES,CTSL1 counter,PAFAH1B3 inh,PAFAH2 inh,PP5 primary,PAFAH1B2 inh,pPAFAH FP inh,PAFAH1B3 conf FP
O=C(O)c1ccc(NC2=C(Cl)C(=O)c3ccccc3C2=O)cc1,11.7,32.8*,11.6,1.0,11.5,-2.3,22.9
O=c1cc(-c2ccc(O)c(O)c2)oc2c(C3O[C@H](CO)[C@@H](O)[C@H](O)[C@H]3O)c(O)cc(O)c12 (some centres not stated),-3.2,30.1*,-2.8,1.6,1.6,4.2,10.9
O=C(NC(Cc1ccc(O)cc1)C(=O)N=Nc1c(O)[nH]c2ccccc12)c1ccccc1 (configuration not stated),.,12.0,-0.1,.,3.3,.,.
Cc1ccc(-n2[nH]c(C)c(/C=N/NC(=O)c3ccc(O)cc3O)c2=O)cc1,5.9,26.7*,6.7,4.3,14.4,13.1,14.3
O=C1C(Cl)=C(Nc2ccccc2)C(=O)c2ccccc21,5.7,26.0*,15.5,0.0,10.7,3.7,19.8
CCCS(=O)(=O)c1c(S(=O)(=O)CCC)c2c(C)cccn2c1C(=O)N/N=C/c1cc(O)cc(O)c1,2.0,26.6*,2.3,3.0,-2.1,15.3,11.3
O=C(COC(=O)c1ccc2ccccc2n1)NCc1ccccc1,5.7,47.1*,-5.6,1.4,4.0,19.6,5.5
COCCCNc1nc2c(-c3ccc(C)cc3)nnn2c2ccccc12,-2.1,0.2,6.9,0.0,0.2,2.3,.
O=[N+]([O-])c1ccc(N/N=C/c2ccccc2O)cc1,3.6,26.1*,5.6,3.6,9.3,9.2,14.9
COCCNC(=O)/C(C#N)=C/c1ccc(OC(=O)c2cccs2)c(OC)c1,.,25.6*,2.5,.,0.7,.,11.6
CC1(C)C=C2C(=NN(c3ccccc3)C(N)=C2C#N)CO1,109.0*,44.4*,4.0,1.2,12.2,8.4,50.5*
N/C(=N\c1nc2c(c(=O)[nH]1)CCC2)Nc1cccc(Cl)c1,-5.0,-3.6,3.1,0.5,3.5,6.3,.
Cc1ccc(N(Cc2ccccc2)C(=O)Cc2ccc(S(=O)(=O)N3CCOCC3)s2)cc1,.,-3.1,5.0,.,3.1,.,.
O=C(CSc1ncc(S(=O)(=O)c2ccccc2)c(=O)[nH]1)Nc1ccccc1Cl,1.2,56.3*,8.1,3.5,-1.3,-5.3,50.8*
O=C(COC(=O)c1ccc([N+](=O)[O-])s1)NC(c1ccccc1)c1ccccc1,5.7,42.4*,16.3,1.4,7.9,13.0,16.3
CC(C)(C)NCC(O)COc1cccc2c1C[C@H](O)[C@H](O)C2 (some centres not stated),-2.7,33.1*,-3.9,-1.6,-7.2,1.5,8.9
Cc1oc(-c2cccc(Cl)c2)nc1CN1CCC(C(=O)NCCCN2CC(C)CC(C)C2)CC1 (configuration not stated),-0.8,4.8,6.4,-2.2,5.8,-1.2,.
Cc1ccc(S(=O)(=O)N2CCCCC2)cc1NC(=O)COC(=O)Cc1cccc(C(F)(F)F)c1,-3.2,1.7,4.7,6.4,0.4,6.6,.
CCN(CC)CCc1nc(-c2ccccc2)no1,0.4,29.2*,-0.4,-0.2,1.2,0.2,34.2*
CC(=O)N1CCOc2ccc(S(=O)(=O)NC[C@H]3O[C@@H](n4ccc(=O)[nH]c4=O)[C@H](O)[C@@H]3O)cc21,.,0.1,2.9,.,0.2,.,.
O=C(NCCN1CCN(Cc2ccccc2)CC1)c1ccc(CS(=O)(=O)c2ccc(Br)cc2)o1,0.4,8.0,-0.4,2.4,5.7,2.1,.
O=Cc1cn(-c2ccc(F)cc2)c2ccccc12,0.8,-1.0,5.2,1.2,1.0,7.0,.
COCC(=O)OC1CCn2c1nc1c2C(=O)C(C)=C(NC(C)=O)C1=O (configuration not stated),.,69.2*,26.0,.,20.8,.,54.7*
CCOc1ccccc1CNC(=O)c1ccc(NC(=O)C2=C(C)OCCS2)cc1,1.6,6.0,-2.8,2.2,2.6,6.0,.
Nc1ccc(C(=O)CC(=O)Nc2ccc(Cl)cc2)cc1,0.8,8.4,-8.9,0.6,-5.0,1.9,.
CC(NC(=O)COC(=O)C1CCN(c2ccc(C(F)(F)F)cn2)CC1)c1ccc(Br)cc1 (configuration not stated),-3.4,1.3,1.1,5.1,12.6,-2.3,.
On1nnc2c3ccccc3c3ccccc3c21,3.3,38.1*,3.0,0.8,10.4,3.3,41.5*
CCN(CC)S(=O)(=O)c1ccc(Cl)c(NC(=O)COC(=O)c2c(C)noc2C)c1,-5.3,0.8,7.4,-0.1,-4.8,6.6,.
CC(=O)Nc1ccc(S(=O)(=O)NC(CC(=O)NCCCN2CCOCC2)C(C)C)cc1 (configuration not stated),6.4,0.1,-1.1,1.1,4.5,-2.4,.
